Counter-ions that a name gives are not always drawn. ± gives the uncertainty stated by the source.
Tested on: NCC-PMP1-C1
Assay: cell viability relative to DMSO control; higher = less growth inhibition
Settings: 10 µM; 72 h
Experimental: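 NCC-PMP1-C1 pseudomyxoma peritonei cells were seeded in 384-well plates coated with Matrigel and MEF (1e4 cells). Viability was read after 72 h by CCK-8 and expressed as % of the DMSO control, mean ± SD of duplicates.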

Question: How did the cell viability turn out when `CC(=O)O[C@]1(C(C)=O)CC[C@H]2[C@@H]3C=C(C)C4=CC(=O)CC[C@]4(C)[C@H]3CC[C@@]21C` [Megestrol Acetate] was run?
Answer: 91.4 ± 16%

Question: How did the cell viability turn out when `O=c1[nH]c(=O)n([C@H]2C[C@H](O)[C@@H](CO)O2)cc1F` [Floxuridine] was run?
Answer: 108 ± 12%

Question: For `COC(=O)c1ccc2c(C(=Nc3ccc(N(C)C(=O)CN4CCN(C)CC4)cc3)c3ccccc3)c(O)[nH]c2c1` [Nintedanib (BIBF 1120)], which cell viability is on record?
Answer: 23.9 ± 1.6%

Question: How did the cell viability turn out when `CCOC(=O)[C@H](CCc1ccccc1)N[C@H]1CS[C@H](c2cccs2)CN(CC(=O)O)C1=O` [Temocapril HCl] was run?
Answer: 84.76 ± 0.83%

Question: For `Cc1cc(Nc2ncc(Cl)c(Nc3ccccc3S(=O)(=O)C(C)C)n2)c(OC(C)C)cc1C1CCNCC1` [Ceritinib (LDK378)], which cell viability is on record?
Answer: -3.34 ± 0.36%

Question: `O=C(O)C1=CO[C@@H](O[C@@H]2O[C@H](CO)[C@@H](O)[C@H](O)[C@H]2O)[C@@H]2C(CO)=CC[C@H]12` [Geniposidic acid] was tested. Which cell viability did it give?
Answer: 97.1 ± 2.2%

Question: Which cell viability does the source give for `COc1ccc(C2=N[C@@H](c3ccc(Cl)cc3)[C@@H](c3ccc(Cl)cc3)N2C(=O)N2CCNC(=O)C2)c(OC(C)C)c1` [Nutlin-3] here?
Answer: 74.1 ± 4.9%

Question: Which cell viability does the source give for `CN1CCN(c2ccc(C(=O)Nc3n[nH]c4ccc(Cc5cc(F)cc(F)c5)cc34)c(NC3CCOCC3)c2)CC1` [Entrectinib (RXDX-101)] here?
Answer: -0.545 ± 0.059%

Question: How did the cell viability turn out when `CC[C@]1(O)C[C@H]2CN(CCc3c([nH]c4ccccc34)[C@@](C(=O)OC)(c3cc4c(cc3OC)N(C=O)[C@H]3[C@@](O)(C(=O)OC)[C@H](OC(C)=O)[C@]5(CC)C=CCN6CC[C@]43[C@@H]65)C2)C1` [Vincristine] was run?
Answer: 50.8 ± 0.53%

Question: How did the cell viability turn out when `CS(=O)(=O)CCNCc1ccc(-c2ccc3ncnc(Nc4ccc(OCc5cccc(F)c5)c(Cl)c4)c3c2)o1` [Lapatinib] was run?
Answer: 50.4 ± 2.3%

Question: How did the cell viability turn out when `Nc1nc(F)nc2c1ncn2[C@@H]1O[C@H](CO)[C@@H](O)[C@@H]1O` [Fludarabine] was run?
Answer: 114 ± 29%

Question: For `CCc1c2c(nc3ccc(OC(=O)N4CCC(N5CCCCC5)CC4)cc13)-c1cc3c(c(=O)n1C2)COC(=O)[C@]3(O)CC` [Irinotecan HCl Trihydrate], which cell viability is on record?
Answer: 101 ± 4.5%

Question: How did the cell viability turn out when `CO[C@H]1O[C@@H]2O[C@@]3(C)CC[C@H]4[C@H](C)CC[C@@H]([C@H]1C)[C@@]24OO3` [Artemether] was run?
Answer: 105 ± 6.2%

Question: Which cell viability does the source give for `COc1cc2c(cc1O)CCN[C@]21CS[C@@H]2c3c(OC(C)=O)c(C)c4c(c3[C@H](COC1=O)N1[C@@H]2[C@H]2c3c(cc(C)c(OC)c3O)C[C@@H]([C@@H]1O)N2C)OCO4` [Trabectedin] here?
Answer: -0.842 ± 0.95%

Question: `Nc1nc2n[nH]nc2c(=O)[nH]1` [Azaguanine-8] was tested. Which cell viability did it give?
Answer: 55.8 ± 6.5%

Question: `O=C1CCC(N2C(=O)c3ccccc3C2=O)C(=O)N1` (stereo unspecified) [Thalidomide] was tested. Which cell viability did it give?
Answer: 110 ± 6.2%

Question: Which cell viability does the source give for `CO[C@H](C(=O)[C@@H](O)[C@@H](C)O)[C@@H]1Cc2cc3cc(O[C@H]4C[C@@H](O[C@H]5C[C@@H](O)[C@H](O)[C@@H](C)O5)[C@H](O)[C@@H](C)O4)c(C)c(O)c3c(O)c2C(=O)[C@H]1O[C@H]1C[C@@H](O[C@H]2C[C@@H](O[C@H]3C[C@](C)(O)[C@H](O)[C@@H](C)O3)[C@H](O)[C@@H](C)O2)[C@H](O)[C@@H](C)O1` [Mithramycin A] here?
Answer: 7.11 ± 5.3%

Question: Which cell viability does the source give for `Cc1ccc(-c2cc(C(F)(F)F)nn2-c2ccc(S(N)(=O)=O)cc2)cc1` [Celecoxib] here?
Answer: 99.99 ± 0.53%

Question: `CCN(CC)CCNC(=O)c1c(C)[nH]c(/C=C2\C(=O)Nc3ccc(F)cc32)c1C` [Sunitinib Malate] was tested. Which cell viability did it give?
Answer: 50.6 ± 16%

Question: Which cell viability does the source give for `C=CC(=O)Nc1cccc(Nc2nc(Nc3ccc(N4CCN(C(C)=O)CC4)cc3OC)ncc2C(F)(F)F)c1` [Rociletinib (CO-1686, AVL-301)] here?
Answer: 57.8 ± 3.1%

Question: With `Clc1ccc(C(c2ccccc2Cl)C(Cl)Cl)cc1` (stereo unspecified) [Mitotane] as the compound, how does the cell viability read?
Answer: 106.8 ± 1%

Question: `COc1cccc2c1C(=O)c1c(O)c3c(c(O)c1C2=O)C[C@@](O)(C(=O)CO)C[C@@H]3O[C@H]1C[C@H](N)[C@@H](O)[C@H](C)O1` [Epirubicin HCl] was tested. Which cell viability did it give?
Answer: 3.6 ± 0.6%

Question: For `COc1nc(N)nc2c1ncn2[C@@H]1O[C@H](CO)[C@@H](O)[C@@H]1O` [Nelarabine], which cell viability is on record?
Answer: 127 ± 21%

Question: How did the cell viability turn out when `COc1cccc2c1C(=O)c1c(O)c3c(c(O)c1C2=O)C[C@@](O)(C(=O)CO)C[C@@H]3O[C@H]1C[C@H](N)[C@H](O)[C@H](C)O1` [Doxorubicin (Adriamycin)] was run?
Answer: 3.06 ± 0.067%

Question: How did the cell viability turn out when `CNC[C@H](O)c1ccc(O)c(O)c1` [Epinephrine Bitartrate] was run?
Answer: 127 ± 6.3%

Question: How did the cell viability turn out when `Nc1cc(C(Cl)=C(Cl)Cl)c(S(N)(=O)=O)cc1S(N)(=O)=O` [Clorsulon] was run?
Answer: 117 ± 9.7%

Question: With `Cc1ccc(NC(=O)c2ccc(CN3CCN(C)CC3)cc2)cc1Nc1nccc(-c2cccnc2)n1` [Imatinib Mesylate (STI571)] as the compound, how does the cell viability read?
Answer: 75.2 ± 4.4%

Question: `O=C(O)C1(C(=O)O)CCC1.[NH2-].[NH2-].[Pt+2]` [Carboplatin] was tested. Which cell viability did it give?
Answer: 61.9 ± 9.4%

Question: How did the cell viability turn out when `COc1cc2nccc(Oc3ccc(NC(=O)NC4CC4)c(Cl)c3)c2cc1C(N)=O` [Lenvatinib (E7080)] was run?
Answer: 69.6 ± 2%

Question: For `COc1c2occc2cc2ccc(=O)oc12` [Methoxsalen], which cell viability is on record?
Answer: 92.6 ± 16%

Question: With `CC(C)(OCc1nn(Cc2ccccc2)c2ccccc12)C(=O)O` [Bindarit] as the compound, how does the cell viability read?
Answer: 104 ± 7.1%

Question: For `CCC[C@@H]1C[C@@H](C(=O)N[C@@H]([C@H]2O[C@H](SC)[C@H](O)[C@@H](O)[C@H]2O)[C@@H](C)O)N(C)C1` [Lincomycin HCl], which cell viability is on record?
Answer: 74.4 ± 15%

Question: How did the cell viability turn out when `Cc1nc(NC(=O)N2CCC[C@H]2C(N)=O)sc1-c1ccnc(C(C)(C)C(F)(F)F)c1` [Alpelisib] was run?
Answer: 56.6 ± 3%

Question: How did the cell viability turn out when `Cc1ccc(NC(=O)c2ccc(CN3CCN(C)CC3)cc2)cc1Nc1nccc(-c2cccnc2)n1` [Imatinib (STI571)] was run?
Answer: 92.3 ± 6.7%

Question: How did the cell viability turn out when `Nc1ncn([C@H]2C[C@H](O)[C@@H](CO)O2)c(=O)n1` [Decitabine] was run?
Answer: 95.2 ± 0.53%

Question: `Cn1nnc2c(C(N)=O)ncn2c1=O` [Temozolomide] was tested. Which cell viability did it give?
Answer: 118 ± 5.8%

— the supplement of paper PMC8877412
